Assay results as given in PubChem BioAssay AID1359 (The Scripps Research Institute Molecular Screening Center, 2008).
“And” between values parts separate entries of the source, which are not always exact repeats. Identical values can stand only once. Hit rate of the full screen: of about 220,000 compounds, about 970 (0.44%) were called active. For the sample, actives were picked, then their nearest neighbours and some compounds at random. Unmarked numbers belong to inactive results. Rule as the data show it: active = activation above about 27%; inactive = the rest.

target: Neuropeptide Y receptor type 2 (Homo sapiens) (UniProt P49146); test: NPY-Y2 potentiators or agonists, primary screen, cell-based (AID 1359); conditions: cells expressing NPY-Y2, potentiator/agonist read-out; at 3.6 µM; hits give high values;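 also: cells stimulated with NPY near EC25 plus isoproterenol at EC100; 0% = vehicle plus submaximal agonist and 100% = vehicle plus saturating agonist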
Sequence (P49146 whole entry, looked up): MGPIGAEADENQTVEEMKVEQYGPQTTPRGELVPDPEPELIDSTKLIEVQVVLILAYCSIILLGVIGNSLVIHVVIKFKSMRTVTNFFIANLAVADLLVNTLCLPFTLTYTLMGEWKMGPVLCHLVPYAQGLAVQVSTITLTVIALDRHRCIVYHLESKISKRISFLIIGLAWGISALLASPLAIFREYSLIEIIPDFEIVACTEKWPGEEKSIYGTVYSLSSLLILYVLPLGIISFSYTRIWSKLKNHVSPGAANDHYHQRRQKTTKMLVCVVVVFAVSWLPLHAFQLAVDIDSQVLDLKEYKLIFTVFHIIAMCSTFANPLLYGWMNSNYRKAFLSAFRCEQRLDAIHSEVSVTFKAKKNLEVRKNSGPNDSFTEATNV

**Q.** With `COCC1CCCN(Cc2nc(-c3ccc4c(c3)OCO4)no2)C1` (stereo not drawn) as the compound, how does the activation read?
**A.** -10.6%

**Q.** `CCOC(=O)Cc1cc(=O)[nH]c(/N=C(\N)Nc2ccc(OC)cc2)n1` was tested. Which activation did it give?
**A.** -5.89%

**Q.** How did the activation turn out when `O=C(CC(=O)Nc1ccc(Cl)c(Cl)c1)N/N=C/c1ccc(O)cc1` was run?
**A.** 7.69%

**Q.** `COc1ccc(Cc2n[nH]c(=S)n2NC(=O)Nc2ccc(C)cc2)cc1` was tested. Which activation did it give?
**A.** 7.41%

**Q.** For `Oc1c(Cl)cc(Cl)c(Cl)c1Cc1c(O)c(Cl)cc(Cl)c1Cl`, which activation is on record?
**A.** 56.1% (active)

**Q.** How did the activation turn out when `COc1ccccc1OCCNCC(O)COc1cccc2[nH]c3ccccc3c12` (stereo not drawn) was run?
**A.** 99.4% (active) and 97.9% (active)

**Q.** For `O=C(NC(=S)Nc1cccc2c(O)cccc12)c1cccc(Br)c1`, which activation is on record?
**A.** -15.3%

**Q.** For `Cn1c(=O)c(Sc2ccc(Cl)cc2)c(O)c2ccccc21`, which activation is on record?
**A.** -8.34%

**Q.** For `Cc1ccc(CNC(=O)Cn2c(=O)c3sccc3n(Cc3cccc([N+](=O)[O-])c3)c2=O)cc1`, which activation is on record?
**A.** 5.29%

**Q.** For `CC(=O)c1cccc(NC(=O)Nc2ccc(C)cc2)c1`, which activation is on record?
**A.** 6.31%

**Q.** Which activation does the source give for `C1CC1Cc1noc(CN2CCN(CC3CC3)CC2)n1` here?
**A.** -4.58%

**Q.** `Cc1cc(C(=O)N/N=C/c2ccc(O)c([N+](=O)[O-])c2)c(C)n1-c1ccc(F)cc1` was tested. Which activation did it give?
**A.** 3.14%

**Q.** How did the activation turn out when `Cc1ccc(Nc2nc(CSc3nnc(-c4ccncc4)n3-c3ccccc3C)cs2)cc1` was run?
**A.** 2.6%

**Q.** How did the activation turn out when `CCCCc1cc2c(s1)CCCC/C2=N/O` was run?
**A.** 5.62%

**Q.** `O=C(c1ccc(F)cc1)n1c(=S)nc2ccccn21` was tested. Which activation did it give?
**A.** 3.79%

**Q.** `COCCCNC(NC(=O)c1ccc(C)cc1)C(Cl)(Cl)Cl` (stereo not drawn) was tested. Which activation did it give?
**A.** 15.8%

**Q.** How did the activation turn out when `CC(C)(C)CC(C)(C)NCC(O)COCCOc1ccc(Br)cc1` (stereo not drawn) was run?
**A.** -6.14%

**Q.** `COc1ccc2c(c1)c1ncn(Cc3ccccn3)c(=O)c1n2C` was tested. Which activation did it give?
**A.** -3.5%

**Q.** With `COC(=O)c1cc(N2CCNCC2)nc2ccccc12` as the compound, how does the activation read?
**A.** 17%

**Q.** Which activation does the source give for `COc1ccc(CC(=O)NCc2nnc(SCC(=O)Nc3ncc(C)s3)n2C)cc1` here?
**A.** -1.91%

**Q.** For `CC(=O)N1C(=O)/C(=C2\SC(=S)N(NC(=O)c3ccc(O)cc3)C2=O)c2ccccc21`, which activation is on record?
**A.** -3.06%

**Q.** Which activation does the source give for `O=C(CCn1nnc2ccccc2c1=O)N[C@@H](Cc1c[nH]c2ccccc12)C(=O)O` here?
**A.** 13.2%

**Q.** How did the activation turn out when `COc1cc(N2C(=O)c3ccccc3C2=O)c(Cl)cc1C(=O)OCC(=O)N1CCOCC1` was run?
**A.** -10.6%

**Q.** For `C#CCOCCOCCOCCNc1nc(N2CCN(C(=O)[C@H](CCCCN)n3cc([C@@H](N)C(C)CC)nn3)CC2)nc(N2CCN(C(=O)[C@H](Cc3ccc(O)cc3)n3cc([C@@H](N)C(C)CC)nn3)CC2)n1` (stereo partly drawn), which activation is on record?
**A.** 104% (active)

**Q.** How did the activation turn out when `COC(=O)c1ccc(CSc2nncn2N)cc1` was run?
**A.** 2.75%

**Q.** `CSc1nnc(SCc2nc3sc(C(=O)O)c(C)c3c(=O)[nH]2)s1` was tested. Which activation did it give?
**A.** 1.67%

**Q.** Which activation does the source give for `Cc1cccn2c(CN(C)C3CCCc4ccccc43)c(C(=O)N3CCOCC3)nc12` (stereo not drawn) here?
**A.** -13.5%

**Q.** `CC(C)COP(=O)(c1ccc(N(C)C)cc1)C(Nc1ccccc1)c1cccnc1` (stereo not drawn) was tested. Which activation did it give?
**A.** 4.54%

**Q.** `O=C(CCC(=O)NNc1nc2ccccc2c2nc(-c3ccccc3)nn12)NCCCN1CCCC1=O` was tested. Which activation did it give?
**A.** -1.14%

**Q.** For `COc1ccc(N2C(=O)C(CC(=O)Nc3ccc(F)cc3)N(CCc3cccs3)C2=O)cc1` (stereo not drawn), which activation is on record?
**A.** 4.57%

**Q.** How did the activation turn out when `O=C(Nc1cccc(S(=O)(=O)N2CCCCC2)c1)c1ccc2c(c1)OCO2` was run?
**A.** 1.87%

**Q.** For `COC(=O)c1ccc(NC(=O)c2ccccc2NS(=O)(=O)c2ccccc2)cc1`, which activation is on record?
**A.** 34.4% (active)

**Q.** `COc1ccc(/C(C)=N/Nc2cc(C(F)(F)F)ccc2Cl)c(OC)c1` was tested. Which activation did it give?
**A.** -10.5%

**Q.** For `NC(=O)C1(N2CCCCC2)CCN(C(=O)c2ccc(C#Cc3ccccc3)o2)CC1`, which activation is on record?
**A.** 66.2% (active)

**Q.** With `COc1ccc(CN2CCN(Cc3cn(C)nc3-c3ccccc3)CC2CCO)c(C)c1C` (stereo not drawn) as the compound, how does the activation read?
**A.** -18%

**Q.** Which activation does the source give for `C#CCOCCOCCOCCNc1nc(N2CCN(C(=O)C(Cc3ccc(O)cc3)n3cc(C(N)CC(C)C)nn3)CC2)nc(N2CCN(C(=O)C(Cc3ccc(O)cc3)n3cc(C(N)C(C)CC)nn3)CC2)n1` (stereo not drawn) here?
**A.** -7.8%

**Q.** With `CCOC(=O)C(Sc1ncc(C#N)c(N)n1)C(C)C` (stereo not drawn) as the compound, how does the activation read?
**A.** 41.9% (active)

**Q.** For `NC(=O)C1(N2CCCCC2)CCN(C(=S)Nc2ccc(Cl)cc2)CC1`, which activation is on record?
**A.** 4.89%

**Q.** With `CCCC1OC23CCCCC2C(C#N)(C#N)C1(C#N)C(=N)O3` (stereo not drawn) as the compound, how does the activation read?
**A.** 7.5%

**Q.** `CCOC12CC(C)(C)CC(C)(CC3=C1C(=O)CC(C)(C)C3)C2` (stereo not drawn) was tested. Which activation did it give?
**A.** -1.87%

**Q.** For `Cc1ccnc(NC(=O)C(C)N2C(=O)c3ccccc3C2=O)c1` (stereo not drawn), which activation is on record?
**A.** -9.95%

**Q.** `COC(=O)c1ccc(COc2ccc(/C=N/NC(=O)C(=O)Nc3ccc(OC)cc3)cc2OC)o1` was tested. Which activation did it give?
**A.** -3.63%

**Q.** `CS(=O)(=O)NCc1ccc(C(=O)NCc2ccccc2)cc1` was tested. Which activation did it give?
**A.** 10.7%

**Q.** For `CN(CCO)Cc1csc2ccc(Br)cc12`, which activation is on record?
**A.** -20.4%

**Q.** `CCOC(=O)c1c(C)nn(-c2ncccc2NC(=O)CCC(=O)O)c1C` was tested. Which activation did it give?
**A.** 2.97%

**Q.** With `OC(COCC1COc2ccccc2O1)CN1CCN(c2ccc(F)cc2)CC1` (stereo not drawn) as the compound, how does the activation read?
**A.** 80.4% (active)

**Q.** Which activation does the source give for `CCOC(=O)c1c(C)nc2c(c1C)c(=O)oc1ccccc12` here?
**A.** -26.5%

**Q.** `CC(C)OCCCNC(=S)N1CCC(C(=O)c2ccc3c(c2)OCCO3)CC1` was tested. Which activation did it give?
**A.** -6.61%

**Q.** Which activation does the source give for `COc1ccc(C)cc1NC(=O)Nc1ccccc1SC` here?
**A.** -22.3%

**Q.** `O=C(c1ccc2c(c1)OCO2)N1CCOCC1` was tested. Which activation did it give?
**A.** 7.94%

**Q.** Which activation does the source give for `CCO[C@H]1OC(C(=O)N2CCN(Cc3ccccc3)CC2)=C[C@@H](c2cn(C(C)=O)c3ccccc23)[C@@H]1CCCO` here?
**A.** -8.85%

**Q.** For `N#C/C(=C\N1CCOCC1)S(=O)(=O)c1ccc(Cl)cc1`, which activation is on record?
**A.** 8.91%

**Q.** With `Cc1nc2ccccc2c(C)c1C(=O)c1ccc(F)cc1` as the compound, how does the activation read?
**A.** -11.5%

**Q.** `O=C(COC(=O)c1ccc[nH]c1=O)Nc1ccc2c(c1)OC(F)(F)O2` was tested. Which activation did it give?
**A.** -11.7%

**Q.** With `Cc1noc(COc2ccccc2OCC(O)CNC(C)(C)C)n1` (stereo not drawn) as the compound, how does the activation read?
**A.** 102% (active)

**Q.** For `Cc1nn(-c2ccccc2)c(C)c1/C=C/C(=O)OC(C)C(N)=O` (stereo not drawn), which activation is on record?
**A.** -0.33%

**Q.** Which activation does the source give for `COc1ccc2[nH]c3ccc(OC)cc3c2c1` here?
**A.** 65.6% (active)

**Q.** Which activation does the source give for `Cc1ccccc1C(CC(=O)c1cccs1)C(C#N)C#N` (stereo not drawn) here?
**A.** 4.09%
